Experimental data published in PubChem BioAssay (NCI).
About 83,000 compounds went through this panel and 20% of them were active in at least one assay; those are over-represented in the sample as a whole.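 The test compound was applied at a single concentration to cells in 96-well plates for 48 hours, and percent growth was recorded.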 A number with no mark means an inactive call. Activity calls are given as the source filed them. Rule for the calls: active = growth percent below 10; inactive = the rest.

Legend:
Test in all cases: NCI-60 one-dose screen, 48 h (100 = growth as untreated, 0 = no growth, -100 = all killed)
Conditions in all cases: 10 µM unless noted
NCI-H23 lung = system: NCI-H23 lung
NCI-H226 lung = system: NCI-H226 lung
NCI-H322M lung = system: NCI-H322M lung
NCI-H460 lung = system: NCI-H460 lung
HOP-92 NSCLC = system: HOP-92 NSCLC
NCI-H522 lung = system: NCI-H522 lung
A549/ATCC NSCLC = system: A549/ATCC NSCLC
786-0 renal = system: 786-0 renal
COLO 205 colon = system: COLO 205 colon
DU-145 prostate = system: DU-145 prostate
K-562 leukemia = system: K-562 leukemia
MALME-3M melanoma = system: MALME-3M melanoma
MDA-MB-231 breast = system: MDA-MB-231 breast
RXF 393 renal = system: RXF 393 renal
SF-268 CNS = system: SF-268 CNS
SF-295 CNS = system: SF-295 CNS
SF-539 CNS = system: SF-539 CNS
UACC-257 melanoma = system: UACC-257 melanoma
M14 melanoma = system: M14 melanoma
HOP-62 NSCLC = system: HOP-62 NSCLC

Compound	growth (NCI-H23 lung)	growth (NCI-H226 lung)	growth (NCI-H322M lung) [%]	growth (NCI-H460 lung)	growth (HOP-92 NSCLC)	growth (NCI-H522 lung)	growth (A549/ATCC NSCLC)	growth (786-0 renal)	growth (COLO 205 colon)	growth (DU-145 prostate)	growth (K-562 leukemia)	growth (MALME-3M melanoma)	growth (MDA-MB-231 breast)	growth (RXF 393 renal)	growth (SF-268 CNS)	growth (SF-295 CNS)	growth (SF-539 CNS)	growth (UACC-257 melanoma)	growth (M14 melanoma)	growth (HOP-62 NSCLC)
CCC(CC(C)C)Nc1ccc(NC(CC)CC(C)C)cc1 (stereo unspecified)	77.7%	76.5%	107	94.5%	-13.1% (active)	14.6%	89.2%	93.1%	76.9%	103%	-4.28% (active)	97.7%	93.1%	96.5%	72.2%	95.3%	107%	92.4%	–	–
Cc1[nH]n(C(=O)c2ccncc2)c(=O)c1N=Nc1ccc(S(=O)(=O)Nc2ccncn2)cc1	100%	90%	115	115%	54.7%	102%	18.9%	–	127%	126%	55.3%	124%	103%	–	95.5%	134%	107%	-1.41% (active)	106%	–
CCCCCn1ncc(-c2c(O)c(O)cc3c(O)c(-c4c(C)cc5c(-c6cnn(CCCCC)n6)c(O)c(O)cc5c4O)c(C)cc23)n1	-15.1% (active)	-3.01% (active)	33.7	–	-23.8% (active)	-56.2% (active)	–	-10.2% (active)	-6.73% (active)	22.9%	–	27%	32.9%	-4.68% (active)	5.18% (active)	10%	3.31% (active)	16.2%	-20.8% (active)	4.15% (active)
Cc1ccc(-c2cn3cc([N+](=O)[O-])ccc3n2)cc1	83.5%	72.2%	95.9	–	110%	71.3%	85.5%	91.9%	94.4%	68.8%	82%	103%	79.1%	90.4%	77.3%	101%	91.2%	87.4%	72.5%	–
Nc1ncc(-c2ccc3ncnc(Nc4ccc(F)c(Cl)c4)c3c2)cn1	56.2%	55.5%	33	11.9%	31.9%	42.9%	34.6%	6.18% (active)	32.3%	43.3%	55.5%	36.3%	54.4%	32.9%	54.9%	16.2%	55.4%	101%	87.5%	–
C=CCOc1ccc(/C(Cl)=N/N=C(\Cl)c2cc(OC)c(OC)c(OC)c2)cc1	64.9%	81.8%	97.4	–	65.1%	37.9%	59.5%	98.1%	72.2%	70%	69.4%	90.9%	82.4%	58.7%	85.5%	87.9%	88.8%	53.3%	73.4%	–
CCCC(=O)Oc1ccc(/C(=C(\C)c2ccc(Cl)cc2)c2ccc(OCCN(CC)CC)cc2)cc1	-33.4% (active)	68.4%	24.1	-83.9% (active)	-13.1% (active)	-55% (active)	–	-89.6% (active)	-84% (active)	-22.9% (active)	-19.6% (active)	-77.5% (active)	-40.9% (active)	-79.5% (active)	-9.12% (active)	-75.9% (active)	-77.9% (active)	-62.2% (active)	–	–
Nc1ncc(-c2ccc3ncnc(Nc4cncc(Cl)c4)c3c2)cn1	65.1%	55.2%	29.8	–	–	55.5%	65.4%	65.8%	75.6%	49.7%	82.9%	38.7%	66.5%	60.3%	68.2%	77.2%	78.1%	82.9%	77.9%	65.6%
CN(C)c1ncc(C#Cc2c(F)cccc2F)c2ccccc12	89.9%	89.4%	88.5	84%	40.4%	70.7%	86.5%	105%	98.7%	97.4%	–	113%	80.2%	93.2%	87.2%	102%	94.5%	99%	86.3%	–
CC(Cc1cccc(C(F)(F)F)c1)NCCOC(=O)c1ccccc1 (stereo unspecified)	101%	98.3%	100	–	114%	100%	105%	97.9%	106%	112%	94.4%	104%	102%	117%	99.5%	98.4%	116%	105%	106%	–
COC(=O)c1ccc2c(c1)Oc1ccc(Cl)cc1-c1cc(C)nn1-2	78.1%	37.4%	81.9	14%	–	82.3%	40.5%	69.5%	69.6%	82.3%	89.5%	80%	60.7%	91.8%	80.5%	24.6%	68.4%	108%	89%	–
Cc1ccccc1C[P+](c1ccccc1)(c1ccccc1)c1ccccc1	11.6%	32.9%	57.7	21%	-7.58% (active)	0.342% (active)	29.9%	40.7%	9.84% (active)	32.4%	22.4%	5.05% (active)	46.3%	50.4%	16.7%	25.2%	33.6%	-1.88% (active)	29.2%	–
COc1ccc(N)c(S)c1	92.3%	92.8%	106	106%	88.4%	84.5%	77.1%	107%	84.5%	102%	97.4%	101%	86.7%	111%	105%	100%	101%	80.5%	–	–
CN(C)C(=O)Nc1nc2cc(Cl)c(Cl)cc2[nH]1	11.4%	30.4%	39.9	2.78% (active)	75.3%	-58.1% (active)	3.32% (active)	-66.2% (active)	-12.9% (active)	4.55% (active)	-10% (active)	47.4%	46.1%	–	36.5%	9.99% (active)	-24.7% (active)	17%	-66.9% (active)	–
CCC(N)(C(=O)O)c1ccc(F)cc1 (stereo unspecified)	102%	106%	113	106%	93.9%	90.2%	81.5%	99.9%	105%	108%	91.9%	112%	110%	123%	102%	108%	109%	86.2%	103%	–
COc1cc2ncnc(Oc3ccc(NC(=O)Nc4ccc(C5(C#N)CCCC5)cc4)c4ccccc34)c2cc1OC	47.6%	80.3%	66.7	19.3%	-39.8% (active)	37.8%	25.6%	-40.7% (active)	82.5%	57.7%	–	31.3%	43.6%	14.9%	27%	13.7%	64.7%	94.8%	47.3%	–
Cc1cc(O[C@@H]2O[C@@H](C)[C@H](O)[C@@H](O)[C@H]2O)c2c3c(c(O[C@@H]4O[C@@H](C)[C@H](O)[C@@H](O)[C@H]4O)cc2c1)C(=O)c1c(O)cccc1C3=O	95.4%	52.1%	95.4	–	–	64.8%	76.8%	24.4%	94.5%	98%	79.6%	107%	86.3%	29.6%	56.3%	79%	92.5%	87.2%	82.6%	77.4%
